In PubChem BioAssay AID485317 (Broad Institute, 2010) one finds inhibition data, which are given here for 60 compounds.

Broadly, the inhibition is the relative decrease from the control value, in per cent.

The whole screen tested about 290,000 compounds, of which about 11,000 (3.8%) were called active. The sample holds actives, similar compounds and a random draw of the others, so the mix is not that of the screen. Values without a mark were called inactive.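 How the source made its calls: active means mean replicate inhibition above about 79%, with every replicate also reaching it (limit read from the data); inconclusive means only one of the two criteria met; inactive means mean below limit and not every replicate reaching it.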

FAD-linked sulfhydryl oxidase ALR (Homo sapiens), sequence (P55789 whole entry, looked up): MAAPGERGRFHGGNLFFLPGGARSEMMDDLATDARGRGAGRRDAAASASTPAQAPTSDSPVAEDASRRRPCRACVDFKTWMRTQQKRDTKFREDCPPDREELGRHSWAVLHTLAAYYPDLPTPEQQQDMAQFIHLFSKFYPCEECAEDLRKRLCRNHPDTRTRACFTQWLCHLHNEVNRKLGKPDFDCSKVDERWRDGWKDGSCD

This assay addresses FAD-linked sulfhydryl oxidase ALR (Homo sapiens) (UniProt P55789). The assay can be described thus: ALR-catalysed DTT oxidation blockers – biochemical, H2O2 detection, HRP-luminol luminescence, single point, primary screen (AID 485317). As to conditions: purified ALR, hits give high values, concentration not given here.
With `Cc1ccnc(-n2c(C)cc(/C=C3\C(=O)NC(=S)N(C)C3=O)c2C)c1`, the inhibition is 97.1% (active). Consider `COC(=O)C1=C(c2ccc3ccccc3c2)C[C@@H]2CC[C@H]1N2C(=O)NCCO`, for which the inhibition is -28.8%. For `C=CC12CN(C)[C@@H]3C4CO[C@H](C[C@H]41)[C@]1(C(=O)Nc4ccccc41)[C@@H]32` (stereo not given in full) the value was -7.63%; for `O=c1[nH]c(O)c(C=Nc2cc(F)cc(F)c2)c(=O)[nH]1`, -1.04%.

With `c1cncc(CNCCc2c[nH]c3ccccc23)c1`, the inhibition is 10%. With `COC(=O)C1=C(c2ccc(-c3ccccc3)c(F)c2)C[C@@H]2CC[C@H]1N2C(=O)NCc1ccc(F)cc1`, the inhibition was -0.106%. `CC(=O)NC(=O)NC(C)Cc1ccccc1` (stereo not given): the inhibition is 99.2% (active).

On to `C/C(CCc1c[nH]c2ccccc12)=N\O`, for which the inhibition is 98.1% (active).

For `O=C1NC(=O)N(Cc2ccco2)C(=O)/C1=C\c1ccc(-c2ccc(F)cc2)o1`, the inhibition is 13.9%.

In the case of `COC(=O)C1=C(c2cc3ccccc3s2)C[C@@H]2CC[C@H]1N2C(=O)NCc1cccc2ccccc12`, the inhibition is -1.91%. As for `COC(=O)C1=C(c2ccc(Cl)c(C(F)(F)F)c2)C[C@@H]2CC[C@H]1N2C(=O)NC1CC1`, the figure is -18.1%; as for `COC(=O)C1=C(c2cccc(OCc3ccccc3)c2)C[C@@H]2CC[C@H]1N2C(=O)NCc1ccc(Br)cc1`, -3.06%. For `COC(=O)C1=C(c2ccc(F)cc2OCc2ccccc2)C[C@@H]2CC[C@H]1N2C(=O)NCc1ccc2[nH]ccc2c1` the value was 5.75%; for `COC(=O)C1=C(c2ccc(F)cc2OCc2ccccc2)C[C@@H]2CC[C@H]1N2C(=O)NCc1ccc(OC)c(OC)c1`, -0.52%.

Turning to `CCC(=O)c1ccc(OCC(=O)N2CCN(CC(=O)Nc3ccc(C)cc3)CC2)cc1`, the inhibition is -2.33%. As for `COC(=O)C1=C(c2cc3ccccc3s2)C[C@@H]2CC[C@H]1N2C(=O)NC(C)C`, the figure is 16.9%; as for `CC(Cc1ccccc1)NCCC(c1ccccc1)c1ccccc1` (stereo not given), -11.9%.

Consider `COC(=O)C1=C(c2ccc(C(C)=O)cc2)C[C@@H]2CC[C@H]1N2C(=O)NCCNC(C)=O`, for which the inhibition was 4.07%.

Turning to `C[C@]12CCC3C(CC[C@H]4C[C@@H](O)CC[C@]34C)C1C[C@@H](O)[C@H]2O` (stereo not given in full), the inhibition was 2.15%.

As for `Cc1cc(/C=C2/C(=O)NC(=O)N(Cc3ccco3)C2=O)c(C)n1-c1ccc(C(=O)O)cc1`, the inhibition is 97.6% (active).

With `C[C@]12CCC3C(CC[C@H]4C[C@@H](O)CC[C@]34C)C1CC[C@@H]2O` (stereo not given in full), the inhibition was -1.96%. For `C[C@]12CC[C@H](O)CC1=C([N+](=O)[O-])CC1C2CC[C@@]2(C)C1CC[C@@H]2O` (stereo not given in full) the value was 1.78%; for `COC(=O)C1=C(c2ccc(F)cc2OCc2ccccc2)C[C@@H]2CC[C@H]1N2C(=O)NCc1ccc(C(C)(C)C)cc1`, -8.86%. `CN1CCN(/N=C/c2c[nH]c3ccccc23)CC1`: the inhibition was 79.3% (active). On to `COc1ccc(NC(=O)N2CCC3(CC2)OCCO3)c(OC)c1`, for which the inhibition was -26.4%.

In the case of `Cc1c(C(=O)O)cccc1-n1c(C)cc(/C=C2\C(=O)NC(=O)N(c3ccc4c(c3)OCO4)C2=O)c1C`, the inhibition is 12.1%. For `COc1ccc(-c2nc(CS(=O)CC(=O)N3CCC4(CC3)OCCO4)c(C)o2)cc1` (stereo not given) the value was 98.9% (active). For `CCN1CCN(c2nc3c(c(=O)[nH]2)CCC3)CC1` the value was 2.56%. As for `O=c1c2ccccc2nc(/C=C/c2ccco2)n1-c1ccccc1O`, the figure is 47.2%; as for `Cc1ccc(-n2c(C)cc(/C=C3\C(=O)NC(=O)N(C)C3=O)c2C)cc1C`, -26%. For the compound `COc1ccc(CN2C(=O)NC(=O)/C(=C\c3ccc(OC)c(OC)c3OC)C2=O)cc1`, the inhibition is 20%. As for `c1ccc(CCN2CCC3(CC2)OCCO3)cc1`, the figure is 0.745%; as for `COc1cccc(N2C(=O)NC(=O)/C(=C\c3cn(C)c4ccccc34)C2=O)c1`, -2.44%. Consider `COC(=O)C1=C(c2ccc(Cl)c(C(F)(F)F)c2)C[C@@H]2CC[C@H]1N2C(=O)NC(C)C`, for which the inhibition was 0.07%. For `CNCC(O)c1cc(F)c(OCc2ccccc2)c(OCc2ccccc2)c1F` (stereo not given) the value was -16.5%; for `Oc1cc2c(cc1CN1CCN(c3ccccc3)CC1)OCO2`, 60.4%.

In the case of `O=[N+]([O-])c1cnc2ccc3ccccc3c2c1`, the inhibition is -42.1%. As for `COC(=O)C1=C(c2ccccc2)C[C@@H]2CC[C@H]1N2C(=O)N1CCCCC1`, the figure is -3.97%; as for `COc1ccc(N2C(=O)/C(=C/c3ccco3)C(=O)NC2=S)cc1`, 97.9% (active); as for `COC(=O)C1=C(c2c(C)noc2C)C[C@@H]2CC[C@H]1N2C(=O)NCc1ccc2c(c1)OCO2`, -6.31%. As for `COC(=O)C1=C(c2cccc(OCc3ccccc3)c2)C[C@@H]2CC[C@H]1N2C(=O)NNCc1ccccc1`, the figure is -3.1%. Turning to `COC(=O)C1=C(c2cc3ccccc3o2)C[C@@H]2CC[C@H]1N2C(=O)NC1CCCCC1`, the inhibition is 0.528%. With `C/C(=N/O)c1ccc2ccc3ccccc3c2c1`, the inhibition was 99.1% (active). As for `Cc1cccc2c(CCN)c[nH]c12`, the figure is -8.02%.

Regarding `CN1CCc2cc3c(cc2[C@H]1[C@@H]1OC(=O)c2c1ccc1c2OCO1)OCO3`, the inhibition was -8.76%. Turning to `COC(=O)C1=C(c2ccc(F)cc2F)C[C@@H]2CC[C@H]1N2C(=O)NC1CC1`, the inhibition was -1.47%. As for `NCCc1c[nH]c2ccc(O)cc12`, the figure is 95.8% (active); as for `Cc1ccc(-c2cc(C(=O)N3CCC4(CC3)OCCO4)no2)cc1`, 7.33%. For `O=C(CCC(=O)N1C[C@H]2C[C@@H](C1)c1cccc(=O)n1C2)NCc1ccccc1C(F)(F)F` the value was -3.58%; for `Cc1cc(C=C2C(=O)NC(=O)NC2=O)c(C)n1-c1ccncc1`, 20.8%. For `COc1ccc(CNCCc2c[nH]c3ccccc23)cc1OC`, the inhibition is 4.28%. In the case of `COc1ccc2c(c1)[C@]13CCCCC1C(C2)N(C)CC3` (stereo not given in full), the inhibition is -0.421%.

Take `CC(=O)c1ccc(OC(NC(=O)Cc2ccccc2)C(Cl)(Cl)Cl)cc1` (stereo not given): the inhibition was 5.09%. Consider `Fc1ccc(N2CCN(Cc3ccc4c(c3)OCO4)CC2)cc1`, for which the inhibition was 76.3% (active). For the compound `O=C(Cc1ccccc1[N+](=O)[O-])N1CCN(Cc2ccc3c(c2)OCO3)CC1`, the inhibition was -25.4%. As for `CN(C)c1nc(N(C)C)nc(N(C#N)CCCl)n1`, the figure is 96.2% (active). With `O=C(O)CCn1cc(C=C2C(=O)NC(=S)NC2=O)c(-c2cccc(Br)c2)n1`, the inhibition was 99.4% (active). Turning to `COC(=O)C1=C(c2ccc(F)cc2OCc2ccccc2)C[C@@H]2CC[C@H]1N2C(=O)NCc1ccc(Cl)cc1`, the inhibition is 0.0344%. As for `COC(=O)C1=C(c2ccccc2OCc2ccccc2)C[C@@H]2CC[C@H]1N2C(=O)NCc1ccc(OC)cc1`, the figure is -2.59%; as for `Cc1ccccc1NC(=O)COC(=O)c1cc(C)n(C2CC2)c1C`, 5.99%.
